PfHsp90 yeast 2: inhibits growth of yeast expressing Plasmodium falciparum Hsp90; S. cerevisiae expressing PfHsp90, BacTiter-Glo ATP, 48 h; yeast lacking PDR1 and PDR3 efflux regulators; inhibition, % at 9.4 µM; 310,000 tested, 0.32% active; AID 504621;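 active means every replicate shows inhibition above about 80%, whatever the replicate mean, limit read from the data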;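 further: 0% = DMSO neutral controls and 100% = 20 µM radicicol positive controls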
EBI2 antag: blocks human EBI2 receptor beta-arrestin signaling | P32249 | EBI2 beta-arrestin recruitment, luminescence, 7a,25-OHC stimulated | inhibition, % at 5 µM | 360,000 tested, 0.81% active | AID 651636; in the data active means inhibition above about 38%;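 further: enzyme fragment complementation signal reports receptor beta-arrestin coupling in cells; 0% = agonist plus DMSO wells and 100% = wells without agonist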
Target sequence (P32249 whole entry, looked up, the tested form may be a part): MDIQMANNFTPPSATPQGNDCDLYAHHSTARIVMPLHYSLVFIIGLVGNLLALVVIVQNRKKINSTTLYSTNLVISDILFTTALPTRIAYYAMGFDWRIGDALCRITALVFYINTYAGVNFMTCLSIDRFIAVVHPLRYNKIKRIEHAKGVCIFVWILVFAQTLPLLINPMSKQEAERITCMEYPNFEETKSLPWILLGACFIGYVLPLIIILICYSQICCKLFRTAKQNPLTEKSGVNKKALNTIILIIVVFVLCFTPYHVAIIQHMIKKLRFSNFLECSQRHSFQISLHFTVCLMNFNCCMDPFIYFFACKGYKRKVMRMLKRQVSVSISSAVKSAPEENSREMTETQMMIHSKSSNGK
SKKanGAS inh: SKKanGAS growth inhibition | S. pyogenes SKKanGAS, kanamycin growth, BacTiter-Glo, 6 h | inhibition, % at 7.5 µM | 300,000 tested, 1.3% active | AID 1662;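 active means mean replicate score, as percent of positive control median, at least 50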;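 further: strain carries kanamycin resistance gene driven by streptokinase promoter and grows in 40 µg/ml kanamycin; loss of luminescence reflects streptokinase promoter inhibition or plain growth inhibition; 0% = median of DMSO wells and 100% = positive control at its reference dose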
TIM10 inh: TIM10 yeast growth inhibition; S. cerevisiae TIM10 strain growth, BacTiter-Glo luminescence, 24 h; inhibition, % at 10 µM; 330,000 tested, 1.4% active;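 active means inhibition of 40% or more at the single tested concentration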;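 further: wild-type TIM10 isogenic control strain grown at permissive 25 °C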
tim23-1 inh: growth inhibitors of tim23-1 mutant yeast; S. cerevisiae tim23-1 growth, BacTiter-Glo luminescence, 24 h; inhibition, % at 20 µM; 330,000 tested, 1.3% active; AID 463212;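 active means growth inhibition of the mutant yeast at or above 50%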;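 further: temperature-sensitive mutant grown at 25 °C; plate controls were DMSO-treated mutant yeast for no effect and medium wells lacking yeast for full effect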
tim10-1 inh: tim10-1 yeast growth inhibition; S. cerevisiae tim10-1 ts strain growth, BacTiter-Glo, 24 h; inhibition, % at 20 µM; 330,000 tested, 2.2% active;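 active means inhibition of at least 40%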;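 further: mutant grown at 25 °C; 0% = DMSO wells with yeast and 100% = wells holding no yeast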
An asterisk follows results filed as active; / = not tested or not shown. Sampled rows, rich in hits. Any-hit rate of the full collection: about 4.7%.

SMILES | PfHsp90 yeast 2 | EBI2 antag | SKKanGAS inh | TIM10 inh | tim23-1 inh | tim10-1 inh
CCCCn1c(=O)c(C(=O)NCc2ccncc2)c(O)c2ccccc21 | 5 | -5 | 58* | 13 | 29 | 8
COc1cccc(-n2c(O)c(C=NCCN3CCOCC3)c(=O)[nH]c2=O)c1 | 4 | -1 | -12 | 2 | -4 | 5
CCCCCCn1c(=O)c(C(=O)Nc2ncccc2C)c(O)c2ccccc21 | 12 | -9 | 94* | -29 | -4 | -15
CCCCn1c(O)c(C(C)=Nc2cccc(C(=O)O)c2)c(=O)[nH]c1=O | / | 7 | 3 | -13 | 17 | -9
COc1ccc(/C=C/C(=O)c2c(O)n(CCC3=CCCCC3)c(=O)[nH]c2=O)cc1 | 3 | -3 | 58* | 6 | 10 | 7
CCCNC(=O)c1c(N)n(Cc2ccco2)c2nc3ccccc3nc12 | / | / | 34 | 8 | 12 | 26
CC1=CC(C)CC(C)OC(=O)CC(c2ccc(O)cc2)NC(=O)C(Cc2c(Br)[nH]c3ccccc23)N(C)C(=O)C(C)NC(=O)C(C)C1 (configuration not stated) | 105* | -34 | / | / | / | /
CCCCCCn1c(=O)c(C(=O)Nc2nnc(C)s2)c(O)c2ccccc21 | / | / | -6 | 3 | 8 | 10
CN1C(=O)C(=Cc2ccccc2Oc2ccc(Cl)cc2)C(=O)N(C)C1=O | -19 | -7 | 11 | -5 | 29 | -3
COc1cc2cc(C(=O)N3CC(COS(C)(=O)=O)c4ccc(O)cc43)[nH]c2c(OC)c1OC (configuration not stated) | 104* | -10 | / | / | / | /
O=C1/C(=C/c2cccc([N+](=O)[O-])c2)N2CCC1CC2 | 32 | -27 | -2 | 16 | 27 | 7
COC(=O)C1=C(c2ccc(OCc3ccccc3)cc2)C[C@@H]2CC[C@H]1N2C(=O)NCc1ccc(OC)cc1 | / | 24 | / | / | / | /
CCCCn1c(=O)c(C(=O)NCc2ccco2)c(O)c2ccccc21 | 3 | 5 | -11 | 3 | -9 | -5
Oc1ccc(O)c2c1C1(Cl)C(Cl)=C(Cl)C2(Cl)C1(Cl)Cl | 107* | 7 | / | / | / | /
Nc1c(C(=O)NCC2CCCO2)c2nc3ccccc3nc2n1Cc1ccco1 (configuration not stated) | -1 | 30 | 6 | 0 | 14 | 0
CC(C)(C)c1ccc(CSc2cnn(C(C)(C)C)c(=O)c2Cl)cc1 | 17 | / | 59* | 8 | 0 | -8
COC(=O)C1=C(C(=O)OC)SC2(S1)C(C(=O)OC)=C(C(=O)OC)Sc1c2ssc1=O | 117* | -12 | / | / | / | /
CCCCn1c(=O)c(C(=O)NCc2ccccc2)c(O)c2ccccc21 | 0 | -9 | 76* | -11 | 26 | -30
C=C1C(=O)OC2CC(C)C3C=CC(=O)C3(C)C(O)C12 (configuration not stated) | -16 | 47* | / | / | / | /
CC(C)(C)C(=O)N1Cc2cc(N3CCCCC3)ccc2-n2nncc2C1 | / | -6 | / | / | / | /
Cc1cccc(C)c1-n1nnnc1C(c1cccs1)N1CCC(n2c(=O)[nH]c3ccccc32)CC1 (configuration not stated) | / | 13 | / | / | / | /
CCOC(=O)C(O)(c1ccc(N(C)C(=O)COc2ccccc2)cc1)C(F)(F)F (configuration not stated) | -9 | 10 | -2 | -2 | 14 | 18
O=C1NC(=O)N(CCc2ccc(F)cc2)C(=O)/C1=C\C=C\c1ccccc1 | / | 48* | / | / | / | /
CCC(C)n1c(O)c(C=Nc2cccc(C(F)(F)F)c2)c(=O)[nH]c1=S (configuration not stated) | 28 | -10 | 1 | -1 | 23 | 26
CN(C)c1ccc2c(c1)N=C(c1ccco1)OP2(=S)N1CCOCC1 (configuration not stated) | 19 | -3 | -12 | 6 | 13 | 2
SMILES | PfHsp90 yeast 2 | EBI2 antag | SKKanGAS inh | TIM10 inh | tim23-1 inh | tim10-1 inh
CC1Oc2cc3c(-c4c(O)cc(O)c5c(O)c6c(cc45)OC(C)C(C)C6=O)c(O)cc(O)c3c(O)c2C(=O)C1C (configuration not stated) | -41 | -27 | 107* | 0 | 24 | 6
C/C(=N\NC(=O)c1ccccc1O)c1c(O)n(C2CCCCC2)c(=O)[nH]c1=O | 7 | 2 | 50* | 1 | 3 | -5
Cc1ccc(OP(=O)(Nc2cccc(C)c2)Oc2ccc(C)cc2)cc1 | -3 | 9 | 76* | 8 | 27 | 30
O=C(COC(=O)Cc1ccccc1)NCCNC(=O)COC(=O)Cc1ccccc1 | -12 | -1 | 9 | -2 | 4 | 4
CC1(c2ccc(Cl)cc2Cl)OCC(Cn2cncn2)O1 (configuration not stated) | -2 | -10 | -5 | 14 | 5 | 4
CN(C)c1ccc(/C=C/[N+](=O)[O-])cc1 | -23 | -6 | 3 | 2 | 46 | 12
Cc1nc2ccccc2c(=O)n1-c1cccc([N+](=O)[O-])c1 | -4 | -5 | 2 | 3 | 0 | 3
O=C1C(=O)N(c2ccccc2)P(=O)(N(CCCl)CCCl)N1c1ccccc1 | -2 | 4 | / | / | / | /
CCCC1CCCCC12C(=O)NC(=O)NC2=O (configuration not stated) | 18 | 4 | / | / | / | /
CCOC(=O)[C@]12Cc3cc(Cl)ccc3[C@H]1N(C1CCCCC1)C(=O)c1cc(OC)ccc12 | / | 77* | / | / | / | /
O=C(Nc1cccnc1)c1c(O)c2c(n(Cc3ccccc3)c1=O)CCCC2 | 3 | 5 | 52* | 15 | 23 | 15
Oc1c(Cl)cc(Cl)cc1CN1CCN(Cc2ccccc2)CC1 | 1 | 4 | 3 | 21 | 19 | 22
CCCC/C(C)=C/[C@@H](NP(=O)(c1ccccc1)c1ccccc1)c1ccccc1 | 2 | 16 | 73* | 19 | 35 | 36
CC(=O)O[C@]1(C)C(=O)OC/C2=C/CN(C)CCC(OC(=O)[C@@](O)(C(C)O)C[C@H]1C)C2=O (some centres not stated) | -2 | -10 | / | -34 | -6 | 21
O=C(O)c1cn(Cc2ccccc2)nc1-c1ccccc1 | / | 4 | 1 | 7 | 19 | 3
C/C(=N\NC(=O)c1ccccc1Cl)c1c(O)n(C2CCCCC2)c(=O)[nH]c1=O | 8 | -13 | 10 | 2 | -1 | 17
CCCC1COC(Cn2cncn2)(c2ccc(Cl)cc2Cl)O1 (configuration not stated) | 107* | -4 | 0 | -47 | -402 | -46
O=C(N/N=C/c1c(O)n(CCC2=CCCCC2)c(=S)[nH]c1=O)c1ccccc1 | 0 | 1 | 97* | 16 | 26 | 2
Clc1ccc(COC(Cn2ccnc2)c2ccc(Cl)cc2Cl)cc1 (configuration not stated) | 83* | 8 | 74* | -91 | 49 | -26
Cn1c(O)c(C=NCCN2CCOCC2)c(=O)[nH]c1=S | -3 | 1 | 0 | 8 | 12 | 0
